According to PubChem BioAssay (NCI):
About 83,000 compounds went through this panel and 20% of them were active in at least one assay; those are over-represented in the sample as a whole.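 Values shown are percent growth following 48 h exposure of cells in 96-well plates to a single concentration of compound; below 10 was considered active.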 Active and inactive are the calls of the source.

How the values were obtained:
Assay in all cases: NCI-60 one-dose screen, 48 h (100 = growth as untreated, 0 = no growth, -100 = all killed)
Details in all cases: 10 µM unless noted
[1] = system: NCI-H23 lung
[2] = system: NCI-H226 lung
[3] = system: NCI-H322M lung
[4] = system: HOP-62 NSCLC
[5] = system: NCI-H460 lung
[6] = system: HOP-92 NSCLC
[7] = system: NCI-H522 lung
[8] = system: A549/ATCC NSCLC
[9] = system: 786-0 renal
[10] = system: COLO 205 colon
[11] = system: DU-145 prostate
[12] = system: K-562 leukemia
[13] = system: MALME-3M melanoma
[14] = system: MDA-MB-231 breast
[15] = system: RXF 393 renal
[16] = system: SF-268 CNS
[17] = system: SF-295 CNS
[18] = system: SF-539 CNS
[19] = system: UACC-257 melanoma
[20] = system: M14 melanoma

Measured: growth

CCCCCCN(C)Cc1ccc(OCCOc2ccc(CN(C)CCCCCC)cc2)cc1
active: [3] 3.16% | [5] -77.5% | [6] -9.72% | [9] -72.6% | [10] -67.4% | [12] -20.7% | [13] -80.6% | [14] 4.17% | [15] -29.2% | [17] -51.9% | [19] -52.5% | [20] -96.9%
inactive: [1] 11% | [2] 50% | [4] 17.9% | [7] 35.3% | [8] 44% | [11] 50.1% | [16] 45.5% | [18] 13.5%

Nc1ccccc1NC(=O)c1ccc(CN2CCC/C(=C\c3cccc(Cl)c3)C2=O)cc1
active: [5] 7.66% | [7] -32% | [10] -51.8% | [11] 8.37% | [12] 4.21% | [14] -2.78% | [16] 3.92% | [18] 5.47%
inactive: [1] 21.1% | [2] 40% | [3] 40.8% | [4] 19% | [6] 44.1% | [8] 33% | [9] 14.2% | [13] 63.7% | [15] 20.6% | [17] 25.5% | [19] 37.7% | [20] 24%

CC(C)(C#N)N1CCN(c2ccccc2Cl)CC1
inactive: [1] 98.8% | [2] 103% | [3] 94.8% | [4] 102% | [5] 104% | [6] 98% | [7] 90.9% | [8] 95.1% | [9] 97.9% | [10] 113% | [11] 105% | [12] 96.4% | [13] 91.2% | [14] 110% | [15] 118% | [16] 101% | [17] 97.2% | [18] 96.8% | [19] 92.1% | [20] 99.2%

O=S(=O)(NCCCNc1nccc(-c2c(-c3cccc(O)c3)nc3occn23)n1)c1ccc(F)cc1
inactive: [1] 88.6% | [2] 110% | [3] 103% | [4] 117% | [5] 80.9% | [6] 116% | [7] 77.7% | [8] 88.8% | [9] 92.1% | [10] 35.5% | [11] 85.8% | [12] 68.7% | [13] 17.9% | [14] 62.7% | [15] 68% | [16] 84.5% | [17] 101% | [18] 101% | [19] 19.7% | [20] 27.5%

N#CSCC1CC(O)(c2ccccc2)C(c2ccccc2)C(c2ccc(F)cc2)O1 (stereo not given)
inactive: [2] 63.1% | [3] 60.4% | [4] 60.3% | [5] 25.2% | [7] 25.2% | [8] 63.1% | [10] 22.1% | [12] 12.6% | [15] 25.9% | [16] 29.9% | [17] 52.9% | [18] 40.5% | [19] 60.1%
active: [1] 7.22% | [6] 1.42% | [9] 3.08% | [11] -4.17% | [13] -10.9% | [14] -4.68% | [20] -2.19%

CCc1c(Nc2ccc(C)cc2)nc(N)[nH]c1=O
inactive: [1] 103% | [2] 102% | [3] 103% | [4] 98.7% | [5] 108% | [6] 93.7% | [7] 90.5% | [8] 99.5% | [9] 100% | [10] 108% | [11] 111% | [12] 94.7% | [13] 98.6% | [14] 94.7% | [15] 109% | [16] 102% | [17] 98.3% | [18] 101% | [19] 102% | [20] 100%

Nc1cc(N)c2cccnc2c1O
inactive: [1] 35.5% | [2] 89.8% | [3] 78% | [4] 69.5% | [5] 15.2% | [6] 72.3% | [7] 67.2% | [8] 63% | [9] 89.8% | [10] 102% | [11] 72.7% | [12] 37.5% | [13] 85% | [14] 78.6% | [15] 74.9% | [16] 83.4% | [17] 63.2% | [18] 66.1% | [19] 76.1% | [20] 76.5%

CC(O)/C=C/C=C/C(O)CC/C=C/C(=O)NCC(C)(C)O (stereo not given)
inactive: [1] 95.3% | [2] 108% | [3] 106% | [4] 110% | [5] 101% | [6] 96.1% | [7] 79.4% | [8] 96.1% | [9] 109% | [10] 118% | [11] 106% | [12] 72.8% | [13] 112% | [14] 111% | [15] 121% | [16] 108% | [17] 107% | [18] 109% | [19] 91.5% | [20] 101%

CCCCCCc1nc2nc(Cl)c(Cl)nc2[nH]1
active: [6] -13.8%
inactive: [1] 34.8% | [2] 63.2% | [3] 96% | [4] 88.1% | [5] 52.7% | [7] 32.6% | [8] 53.2% | [9] 65.8% | [10] 102% | [11] 72.5% | [12] 39% | [13] 46.6% | [14] 89.4% | [15] 90.4% | [16] 83.3% | [17] 58% | [18] 65.3% | [19] 54.9% | [20] 89.6%

O=C1CCC(NC(=S)Nc2ccccc2)N1 (stereo not given)
inactive: [1] 91.2% | [2] 103% | [3] 99.5% | [4] 109% | [5] 115% | [6] 102% | [7] 92.8% | [8] 101% | [9] 105% | [10] 120% | [11] 112% | [12] 97.5% | [13] 99.6% | [14] 109% | [15] 117% | [16] 104% | [17] 110% | [18] 105% | [19] 104% | [20] 110%

COc1ccc2c(Nc3ccc(NS(C)(=O)=O)cc3)c3ccccc3nc2c1
inactive: [9] 18.4%
active: [1] -18.6% | [2] -27.1% | [3] 9.34% | [4] -0.998% | [5] -21.8% | [6] -16.6% | [7] -58.6% | [8] -71.2% | [10] -74.1% | [11] 8.86% | [12] 6.83% | [13] -50.7% | [14] 3.5% | [15] -73.9% | [16] -2.84% | [17] -27.9% | [18] -0.512% | [19] -78% | [20] -53.6%

CCCCCCOc1ccc(/C=N/Nc2cc(C)nc3ccc(Br)cc23)cc1
active: [3] -73.7% | [4] -65.4% | [5] -72% | [7] -61.4% | [8] -59.5% | [9] -87.7% | [10] -51.8% | [11] -82.9% | [12] -64.5% | [13] -82.3% | [14] -88.9% | [15] -97.3% | [16] -1.78% | [17] -83.3% | [18] -84.8% | [20] -44.4%
inactive: [1] 14% | [2] 71.1% | [6] 34.5% | [19] 117%

CCn1ccnc1C(=O)/C=C/c1ccc(CC(=O)Nc2ccc(F)cc2)cc1
inactive: [1] 29.2% | [2] 87.4% | [3] 35.4% | [6] 62.8% | [7] 18.2% | [8] 32.9% | [9] 24.6% | [10] 33.4% | [13] 92.4% | [14] 25.9% | [15] 26% | [17] 22.2% | [19] 83.5% | [20] 75.5%
active: [4] 8.48% | [5] 5.47% | [11] -24.8% | [12] 7.76% | [16] 5% | [18] 1.75%

C=C1C(=O)O[C@H]2[C@H]1CC/C(COC(=O)NCCc1c[nH]c3ccc(Cl)cc13)=C\CC[C@@]1(C)O[C@@H]21
active: [6] -71% | [7] -80.1% | [9] -78.7% | [10] -70.9% | [11] -87.8% | [12] -13.2% | [13] -84.4% | [14] -70.5% | [15] -93.6% | [16] -71% | [18] -63.8% | [19] -11.6% | [20] -54.8%
inactive: [1] 13.8% | [2] 30.7% | [3] 81.6% | [4] 64.6% | [5] 17.5% | [8] 56.5% | [17] 75.4%

COC(=O)N[C@H]1CCc2cc(OC)c(OC)c(OC)c2-c2ccc(SC)c(=O)cc21
inactive: [1] 23.3% | [3] 29.8% | [4] 23.4% | [6] 15.2% | [8] 13.6% | [9] 14.1% | [13] 37.3% | [15] 22.5% | [16] 15.9% | [19] 59.4%
active: [2] -3.52% | [5] 2.04% | [7] -17.9% | [10] -18.6% | [11] 1.4% | [12] 9.06% | [14] -22.3% | [17] 7.65% | [18] -27.6% | [20] 3.18%

CS(=O)(=O)c1ccc(-c2cc(-c3nnc(SCC(=O)Nc4ccc(C(=O)/C=C/c5ccc(Cl)cc5)cc4)n3-c3ccccc3)c3ccccc3n2)cc1
inactive: [1] 97.8% | [2] 94.6% | [3] 89.8% | [4] 95.1% | [5] 99.1% | [6] 110% | [7] 90% | [8] 91.5% | [9] 93% | [10] 106% | [11] 105% | [12] 89.9% | [13] 104% | [14] 92.1% | [15] 92.3% | [16] 81.7% | [17] 96% | [18] 87.5% | [19] 107% | [20] 97.5%
